Measured values published in paper PMC11062922 (Nature Chemical Biology, 2023).
Where two headings read alike, the source gives them in different places.

Tests used:
Design in all cases: species or system human, MV4-11 + K-562 + COLO205 + SK-N-BE2 + OVCAR-8
CSNK2A2 = conditions: read-out: apparent Kd, compound concentrations: 100 nM and 1000 nM (sheet 'Samples'), n = 1
DJA1 = tested on: T1, DJA1; conditions: read-out: apparent Kd; compound concentrations: 100 nM and 1000 nM (sheet 'Samples'), CATDS: 0.455945316982168; n = 1
T1 construct: gene DNAJA1

FLT4 = conditions: read-out: apparent Kd, compound concentrations: 100 nM and 1000 nM (sheet 'Samples'), n = 1
NQO2 = conditions: read-out: apparent Kd; compound concentrations: 100 nM and 1000 nM (sheet 'Samples'), CATDS: 0.17633941136765999; n = 1
DDR1 = conditions: read-out: apparent Kd, compound concentrations: 100 nM and 1000 nM (sheet 'Samples'), n = 1
HCK = conditions: read-out: apparent Kd; compound concentrations: 100 nM and 1000 nM (sheet 'Samples'), CATDS: 9.2745081986231104E-2; n = 1
IRAK3 = conditions: read-out: apparent Kd; compound concentrations: 100 nM and 1000 nM (sheet 'Samples'), CATDS: 7.7549132648748395E-2; n = 1
LYN = conditions: read-out: apparent Kd; compound concentrations: 100 nM and 1000 nM (sheet 'Samples'), CATDS: 7.2911258996188402E-2; n = 1
MAPK11 = conditions: read-out: apparent Kd; compound concentrations: 100 nM and 1000 nM (sheet 'Samples'), CATDS: 7.9880632684471306E-2; n = 1
MAPK14 = conditions: read-out: apparent Kd; compound concentrations: 100 nM and 1000 nM (sheet 'Samples'), CATDS: 7.1692025023195896E-2; n = 1
PIP4K2C = conditions: read-out: apparent Kd; compound concentrations: 100 nM and 1000 nM (sheet 'Samples'), CATDS: 6.71745626151799E-2; n = 1
RET = conditions: read-out: apparent Kd, compound concentrations: 100 nM and 1000 nM (sheet 'Samples'), n = 1
RIPK3 = conditions: read-out: apparent Kd; compound concentrations: 100 nM and 1000 nM (sheet 'Samples'), CATDS: 7.1422785641186204E-2; n = 1
TNK1 = conditions: read-out: apparent Kd; compound concentrations: 100 nM and 1000 nM (sheet 'Samples'), CATDS: 0.18276083287815401; n = 1
TP53RK = conditions: read-out: apparent Kd; compound concentrations: 100 nM and 1000 nM (sheet 'Samples'), CATDS: 6.3683372655405995E-2; n = 1
YES1 = conditions: read-out: apparent Kd; compound concentrations: 100 nM and 1000 nM (sheet 'Samples'), CATDS: 0.118526844217484; n = 1
DCTPP1 = conditions: read-out: apparent Kd, compound concentrations: 100 nM and 1000 nM (sheet 'Samples'), n = 1
GSK3A = conditions: read-out: apparent Kd; compound concentrations: 100 nM and 1000 nM (sheet 'Samples'), CATDS: 0.126367112680837; n = 1
GSK3B = conditions: read-out: apparent Kd; compound concentrations: 100 nM and 1000 nM (sheet 'Samples'), CATDS: 0.11758336701376999; n = 1
HSP90AA1 = conditions: read-out: apparent Kd; compound concentrations: 100 nM and 1000 nM (sheet 'Samples'), CATDS: 0.187388385432427; n = 1
HSPE1 = conditions: read-out: apparent Kd; compound concentrations: 100 nM and 1000 nM (sheet 'Samples'), CATDS: 0.293791169928867; n = 1
PGK1 = conditions: read-out: apparent Kd; compound concentrations: 100 nM and 1000 nM (sheet 'Samples'), CATDS: 0.43205738676527899; n = 1
PKM = conditions: read-out: apparent Kd; compound concentrations: 100 nM and 1000 nM (sheet 'Samples'), CATDS: 9.7600585068996298E-2; n = 1
CSNK1D = conditions: read-out: apparent Kd; compound concentrations: 100 nM and 1000 nM (sheet 'Samples'), CATDS: 0.46855924192133103; n = 1
PBK = conditions: read-out: apparent Kd; compound concentrations: 100 nM and 1000 nM (sheet 'Samples'), CATDS: 0.53596365658376799; n = 1
PHKG2 = conditions: read-out: apparent Kd; compound concentrations: 100 nM and 1000 nM (sheet 'Samples'), CATDS: 0.27508455171149998; n = 1
PIK3CG = conditions: read-out: apparent Kd; compound concentrations: 100 nM and 1000 nM (sheet 'Samples'), CATDS: 0.403949586222208; n = 1
GARS = conditions: read-out: apparent Kd; compound concentrations: 100 nM and 1000 nM (sheet 'Samples'), CATDS: 0.27158737746623501; n = 1
NTRK1 = conditions: read-out: apparent Kd; compound concentrations: 100 nM and 1000 nM (sheet 'Samples'), CATDS: 0.40728649446902998; n = 1
DDR2 = conditions: read-out: apparent Kd; compound concentrations: 100 nM and 1000 nM (sheet 'Samples'), CATDS: 0.19207540013006; n = 1
FLT3 = conditions: read-out: apparent Kd; compound concentrations: 100 nM and 1000 nM (sheet 'Samples'), CATDS: 0.237161124657183; n = 1
MAP3K1 = conditions: read-out: apparent Kd; compound concentrations: 100 nM and 1000 nM (sheet 'Samples'), CATDS: 0.16547922944675; n = 1
CSNK2A1;CSNK2A3 = conditions: read-out: apparent Kd; compound concentrations: 100 nM and 1000 nM (sheet 'Samples'), CATDS: 0.129612529480612; n = 1
FYN = conditions: read-out: apparent Kd; compound concentrations: 100 nM and 1000 nM (sheet 'Samples'), CATDS: 8.5832491833895103E-2; n = 1
PIK3CD = conditions: read-out: apparent Kd; compound concentrations: 100 nM and 1000 nM (sheet 'Samples'), CATDS: 0.50363081174980595; n = 1
PRKD1 = conditions: read-out: apparent Kd; compound concentrations: 100 nM and 1000 nM (sheet 'Samples'), CATDS: 0.12301509267520799; n = 1
PRKD2 = conditions: read-out: apparent Kd; compound concentrations: 100 nM and 1000 nM (sheet 'Samples'), CATDS: 0.237501197916752; n = 1
PRKD3 = conditions: read-out: apparent Kd; compound concentrations: 100 nM and 1000 nM (sheet 'Samples'), CATDS: 0.165514181456969; n = 1

CCS(=O)(=O)c1ccc(OC)c(Nc2ncc(-c3ccc(F)cc3)o2)c1.Cl [GW591947A] was tested, and the potency estimated from few doses (CSNK2A2; CATDS: 0.17401411869460601) was 1860 nM, the potency estimated from few doses (DJA1) was 131 nM and the potency estimated from few doses (FLT4; CATDS: 0.41854797783311298) was 152 nM. The potency estimated from few doses (NQO2) was 1750 nM.
With COc1cc(Nc2nccc(-c3c(-c4cccc(NC(=O)c5c(F)cccc5F)c4)nn4ncccc34)n2)cc(OC)c1OC [GSK327238A] the potency estimated from few doses (DDR1; CATDS: 6.8880271318571995E-2) was 1830 nM, the potency estimated from few doses (HCK) was 926 nM and the potency estimated from few doses (IRAK3) was 1360 nM. The potency estimated from few doses (LYN) was 1580 nM, the potency estimated from few doses (MAPK11) was 1270 nM and the potency estimated from few doses (MAPK14) was 1650 nM. It also gave a potency estimated from few doses (PIP4K2C) of 1960 nM, a potency estimated from few doses (RET; CATDS: 0.140384770008642) of 450 nM and a potency estimated from few doses (RIPK3) of 1660 nM. The potency estimated from few doses (TNK1) was 305 nM, the potency estimated from few doses (TP53RK) was 2300 nM and the potency estimated from few doses (YES1) was 592 nM.
Molecule Cn1cc(C2=C(c3cn(C)c4ccc(Cl)cc34)C(=O)NC2=O)c2ccccc21 [RO0317621-000] has a potency estimated from few doses (DCTPP1; CATDS: 8.8642199403974303E-2) of 2010 nM, a potency estimated from few doses (GSK3A) of 423 nM and a potency estimated from few doses (GSK3B) of 544 nM. It also gave a potency estimated from few doses (HSP90AA1) of 137 nM, a potency estimated from few doses (HSPE1) of 52.8 nM and a potency estimated from few doses (PGK1) of 27.6 nM. For the same molecule, the potency estimated from few doses (PKM) was 1180 nM.
With Cn1c(-c2ccncc2)c(-c2ccc(F)cc2)c2ncccc21 [RO1155240-000] the potency estimated from few doses (CSNK1D) was 2250 nM and the potency estimated from few doses (PBK) was 1720 nM.
Work on O=[N+]([O-])c1ccc2c(c1)C(c1ccccc1Cl)=Nc1c[nH]nc1N2 [RO0117162-000] yielded a potency estimated from few doses (DCTPP1; CATDS: 0.34611685739606901) of 1450 nM, a potency estimated from few doses (PHKG2) of 2440 nM and a potency estimated from few doses (PIK3CG) of 1090 nM.
In the case of FC(F)(F)c1ccc(-c2nn3ncccc3c2-c2ccnc(Nc3ccccc3)n2)cc1 [GW828206X], the potency estimated from few doses (DDR1; CATDS: 0.34932428035118401) is reported as 1130 nM, the potency estimated from few doses (GARS) is reported as 2010 nM and the potency estimated from few doses (NTRK1) is reported as 854 nM.
With COC(=O)Nc1nc2ccc(Oc3ccc(NC(=O)Nc4cccc(Cl)c4)cc3)cc2[nH]1.Cl [GW589961A] the potency estimated from few doses (DDR1; CATDS: 0.527903704232491) was 199 nM, the potency estimated from few doses (DDR2) was 1550 nM and the potency estimated from few doses (FLT3) was 874 nM. For the same molecule, the potency estimated from few doses (RET; CATDS: 0.213543633827599) was 1140 nM.
Work on CN(c1ccc2c(c1)nc(NCc1ccc(F)cc1)n2C)c1ccnc(Nc2ccc(CS(C)(=O)=O)cc2)n1.Cl [GW813244A] yielded a potency estimated from few doses (DDR1; CATDS: 0.20099617628952601) of 841 nM, a potency estimated from few doses (FLT4; CATDS: 0.39951332259871902) of 166 nM and a potency estimated from few doses (MAP3K1) of 1840 nM. For the same molecule, the potency estimated from few doses (RET; CATDS: 0.40344037001579403) was 163 nM.
Cc1cccc(-c2nc(Nc3ccc4[nH]nnc4c3)c3ccccc3n2)n1 [GW867587X] was tested, and the potency estimated from few doses (CSNK2A1;CSNK2A3) was 199 nM, the potency estimated from few doses (CSNK2A2; CATDS: 0.107908062412964) was 369 nM and the potency estimated from few doses (FYN) was 1180 nM. It also gave a potency estimated from few doses (PIK3CD) of 13.2 nM, a potency estimated from few doses (PRKD1) of 233 nM and a potency estimated from few doses (PRKD2) of 47 nM. The potency estimated from few doses (PRKD3) was 103 nM.
